Source: PubChem BioAssay
Shown are actives, neighbours in structure and some others; about 0.99% of the full set was active somewhere.
BLM helicase inh-1 = blocks DNA unwinding by human BLM helicase; Potency, µM (top dose mostly 56.1 µM), for inactives: at the top dose activity change, negative = inhibition, actives largely listed as inhibitors; recombinant BLM DNA unwinding, fluorescence dequenching; AID 2528; 0.2% of 350,000 active; P54132;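 further: plate controls were vehicle for no effect and no enzyme for full effect; nearly all actives have a fitted effect of over 35% in size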
WRN helicase inh-1 = inhibitors of human WRN helicase. AID 651768. Potency, µM (highest dose often 114 µM), for inactives: at the highest dose activity change, negative = inhibition, usual class: inhibitors. 0.46% of 360,000 active. Q14191. WRN helicase unwinding, fluorescent forked duplex, kinetic; further: on the % scale 0 is the no-effect control and ±100 the full control effect; nearly all actives have a fitted effect of over 55% in size
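Enzyme (20 nM final) and test compound sit together 15 min at room temperature before substrate addition. Substrate is a single-forked duplex oligonucleotide (100 nM) labelled with fluorophore and quencher, with 2 mM ATP; helicase unwinding raises red fluorescence, read kinetically.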
RECQ1 inh = inhibitors of human RECQ1 DNA helicase | P46063 | RECQ1 DNA unwinding, red fluorescence kinetic read | Potency, µM (top dose mostly 57.3 µM), for inactives: at the top dose activity, negative = inhibition, most hits filed as inhibitors | 0.54% of 240,000 active | AID 2549;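 further: plate controls were vehicle for no effect and no enzyme for full effect; nearly all actives have a fitted effect of over 30% in size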
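50 nM RECQ1T1 preincubated 15 min with compound in Tris pH 8.0 buffer with MgCl2, DTT, Tween-20 and 2.5 ug/ml poly(dI-dC); started with 200 nM TAMRA/BHQ-2 forked duplex and 2 mM ATP. Unwinding read as fluorescence (525/598 nm), two reads 2 h apart.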
FEN1 inh-1 = human FEN1 inhibition | P39748 | Recombinant FEN1 flap cleavage, fluorescence, 15 min | Potency, µM (series often up to 114 µM), without a hit: top-dose activity change, negative = inhibition, actives largely listed as inhibitors | 0.35% of 390,000 active | AID 588795; further: on the % scale 0 is the no-effect control and ±100 the full control effect; nearly all actives have a fitted effect of over 65% in size
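Concentration–response screening of FEN1 (10 nM): 15 min compound preincubation at room temperature, reaction started with 50 nM substrate and read at 0 and 15 min. Corrected, normalized data were fitted by a four-parameter Hill equation.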
L3MBTL1 inh-1 = blocks human L3MBTL1; Potency, µM (doses to about 57.1 µM), without a hit: at the highest dose activity, negative = inhibition, actives largely listed as inhibitors; AlphaScreen L3MBTL1–H3K9me1 peptide binding; 0.66% of 230,000 active; Q9Y468; further: on the % scale 0 is the no-effect control and ±100 the full control effect; nearly all actives have a fitted effect of over 60% in size
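L3MBTL1 (50 nM) pre-complexed 30 min with biotinylated H3(1-15)K9me1 peptide (75 nM), then compounds added for 30 min at room temperature; AlphaScreen streptavidin donor/nickel chelate acceptor beads (10 ug/mL final) read after 30 min dark incubation.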
L3MBTL1 inh-2 = validation of human L3MBTL1 methyl-lysine binding inhibitors; L3MBTL1 methyl-lysine binding inhibition, biochemical qHTS; 91% of 500 active; Potency, µM, hits mostly inhibitors; shares compounds with L3MBTL1 inh-1; further: nearly all actives have a fitted effect of over 70% in size
L3MBTL1 ctr = AlphaScreen signal inhibition, L3MBTL1 hit counter-screen; shares compounds with L3MBTL1 inh-1; AlphaScreen counterscreen, signal inhibition; 500 tested, under 10 active; Potency, µM (titrated, usually from 57.1 µM), without a hit: at the highest dose activity change, negative = inhibition, actives largely listed as inhibitors; further: 0% is about no effect
FEN1 inh-2 = FEN1 inhibition, cherry-pick retest; shares compounds with FEN1 inh-1; FEN1 flap cleavage, TAMRA/BHQ2 fluorogenic DNA substrate; Potency, µM, hits mostly inhibitors; 79% of 880 active; AID 720498; further: nearly all actives have a fitted effect of over 60% in size
WRN helicase inh-2 = confirmation of human WRN helicase inhibitors; shares compounds with WRN helicase inh-1; WRN helicase DNA unwinding, fluorescence kinetic; Potency, µM (doses to about 57.1 µM), inactives show at the top dose activity, negative = inhibition, usual class: inhibitors; 63% of 610 active; further: nearly all actives have a fitted effect of over 65% in size
TO displacement = DNA binding via thiazole orange displacement. shares compounds with WRN helicase inh-1. thiazole orange DNA binding displacement, fluorescence. Potency, µM (series often up to 57.1 µM), for the others: at the top dose activity change, negative = inhibition, actives largely listed as inhibitors. 10% of 610 active;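 further: drop in dye fluorescence marks compound binding to DNA; on the % scale 0 is the no-effect control and ±100 the full control effect; nearly all actives have a fitted effect of over 60% in size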
BLM helicase inh-2 = counter-screen for WRN helicase inhibitors: human BLM helicase inhibition | 60% of 610 active | Potency, µM (series often up to 57.1 µM), for inactives: top-dose activity change, negative = inhibition, most hits filed as inhibitors | AID 720503 | Recombinant BLM helicase DNA unwinding, red fluorescence | shares compounds with WRN helicase inh-1; further: nearly all actives have a fitted effect of over 60% in size
An asterisk follows results filed as active; i = inactive; u = inconclusive; x = not tested or not shown; [ ] = another dose, or the depositor's remark. The call rests on the fitted dose curve; in most records, active means well fitted curve in the direction sought with a large enough effect; inconclusive means small, poorly fitted or top-dose-only effect, or another doubt; inactive means no such curve, though single readings can be large; an effect the other way counts as inactive or inconclusive. Potency means the concentration at half of the fitted maximal effect.

SMILES	BLM helicase inh-1	WRN helicase inh-1	RECQ1 inh	FEN1 inh-1	L3MBTL1 inh-1	FEN1 inh-2	others
O=C(O)c1cc(N2N=C(C(F)(F)F)/C(=C/C=C/c3ccco3)C2=O)ccc1Cl	u	0.84µM*	17%	3.2µM*	1µM*	3.8*	WRN helicase inh-2=1.4µM*;TO displacement=-14%;BLM helicase inh-2=0.61µM*
O=S(=O)(Cc1ccc(Cl)cc1)c1ccccc1-c1nnc(-c2ccccc2)o1	-3%	7%	-6%	-1%	-2%	x
COc1ccc(-n2c(=O)c3ccccc3c3ccccc3c2=O)cc1	0%	u	0%	0%	-10%	x
COc1c2c(nc3ccccc13)OC(C(C)(O)COC(C)=O)C2 (centres undefined)	1%	-7%	i	1%	x	x
Cc1ccc(OCC(=O)c2c(N)n(C)c(=O)n(C)c2=O)c([N+](=O)[O-])n1	x	45µM*	x	u	7.9µM*	x	L3MBTL1 inh-2=0.84*;L3MBTL1 ctr=u;WRN helicase inh-2=17µM*;TO displacement=-14%;BLM helicase inh-2=4.8µM*
COc1cccc2c1C(=O)c1c(O)c3c(c(O)c1C2=O)CC(O)(C(C)=O)CC3OC1CC(N(C)C)C(O)C(C)O1 (centres undefined)	x	18µM*	x	32µM*	x	38*	WRN helicase inh-2=24µM*;TO displacement=240%;BLM helicase inh-2=24µM*
COC(=O)C(O)(CC(=O)c1ccc(OC)cc1)C(F)(F)F (centres undefined)	0%	2%	-12%	7%	16%	x
CCOc1ccc(/C=C/C(=O)Nc2sc3c(c2C(=O)OC)C(C(=O)OC)CC3)cc1 (centres undefined)	-7%	x	x	u	x	x	WRN helicase inh-2=-13%;TO displacement=-7%;BLM helicase inh-2=u
COc1ccc(OC)c(-n2c(=O)c3ccccc3c3ccccc3c2=O)c1	-3%	u	-7%	3%	-6%	x	WRN helicase inh-2=-15%;TO displacement=-10%;BLM helicase inh-2=u
CCN1C(=O)C(=O)c2cc(C)ccc21	x	-3%	x	-7%	-1%	x
O=C1CCCC(O)=C1Sc1ccccc1C(=O)O	6%	-6%[11.6 µM]	i	u	16µM*	x	L3MBTL1 inh-2=2.4*;L3MBTL1 ctr=u
COc1cccc2c1C(=O)c1c(O)c3c(c(O)c1C2=O)C[C@@](O)(C(=O)CO)C[C@@H]3OC1CC(N)C(O)C(C)O1 (some centres undefined)	-24%	3µM*	x	6.3µM*	x	34*	WRN helicase inh-2=17µM*;TO displacement=96%;BLM helicase inh-2=27µM*
CN1CCCC1CCNc1ncnc2ccc(-c3ccc4c(c3)OCO4)cc12 (centres undefined)	x	x	x	x	x	48*
O=C(O)c1cccc(-n2cccc2/C=N/O)c1	1%	u	u	u	10µM*	x	L3MBTL1 inh-2=2.4*;L3MBTL1 ctr=11%;WRN helicase inh-2=24µM*;TO displacement=0%;BLM helicase inh-2=19µM*
COc1cc(C(=O)Nc2ccccc2C2COC(=O)C2=N)cc(OC)c1OC (centres undefined)	1%	6%	-4%	9%	0%	x
COc1ccc2nc(/N=C(\N)NC(=O)C(C)(C)C)nc(C)c2c1	5%	19%	15%	-8%	-7%	x
O=C(O)c1cccc(-n2cccc2/C=C/[N+](=O)[O-])c1	60%	20µM*	u	u	2.8µM*	43*	L3MBTL1 inh-2=1.7*;L3MBTL1 ctr=5%;WRN helicase inh-2=17µM*;TO displacement=-6%;BLM helicase inh-2=19µM*
O=C(O)CCCC[C@H]1SC[C@H]2NC(=O)N[C@@H]21	1%[21.4 µM]	x	-11%[25.9 µM]	x	x	x
CC(C)(C)/C(O)=C/c1nc2ccccc2oc1=O	-6%	3%[11.6 µM]	i	20µM*	15%	30*
CCn1c(SCC(=O)c2ccc3c(c2)Cc2ccccc2-3)nnc1-c1ccc(N)cc1	-5%	-6%	-3%	-15%	-2%	x
COCCCNC(=O)/C(C#N)=C/c1ccc(OCC(=O)O)c(OC)c1	0%	u	4%	u	3.5µM*	x	L3MBTL1 inh-2=2.1*;L3MBTL1 ctr=u;WRN helicase inh-2=19µM*;TO displacement=u;BLM helicase inh-2=5.4µM*
COCCn1c(=O)[nH]c2cc(C(=O)N3CCN(c4ccccc4F)CC3)ccc2c1=O	1%	8%	x	-1%	x	x
Cc1ccccc1-c1cc(C(=O)Nc2sc(C(=O)OC(C)C)c(C)c2C#N)c2ccccc2n1	-12%	-12%	i	-7%	-6%	x
Cc1c(Br)c(=O)oc2c(Br)c(O)c(O)cc12	7.9µM*	16µM*	i	28µM*	3.5µM*	30*	WRN helicase inh-2=3.8µM*;TO displacement=u;BLM helicase inh-2=3.4µM*
CCOc1ccc(CNC(=O)C2CCN(c3nnc(C)c4c(C)n(-c5ccc(C)cc5)nc34)CC2)cc1	-17%	-32%[11.6 µM]	x	u	x	u
SMILES	BLM helicase inh-1	WRN helicase inh-1	RECQ1 inh	FEN1 inh-1	L3MBTL1 inh-1	FEN1 inh-2	others
NC(=S)n1[nH]c(-c2ccc([N+](=O)[O-])cc2)c(N=Nc2ccccc2[N+](=O)[O-])c1=O	-6%	-21%[11.6 µM]	i	8%	5%	x
CN1C(=CC=C2C=C(I)C(=O)C(I)=C2)C(C)(C)c2ccccc21	28µM*	4.7µM*	0.63µM*	32µM*	-16%	85*	WRN helicase inh-2=27µM*;TO displacement=88%;BLM helicase inh-2=19µM*
O=C(c1ccccc1)c1ccc2nc(-c3ccco3)c(-c3ccco3)nc2c1	14µM*	16µM*	u	u	7.9µM*	x	L3MBTL1 inh-2=7.5*;L3MBTL1 ctr=-27%;WRN helicase inh-2=15µM*;TO displacement=24µM*;BLM helicase inh-2=8.6µM*
O=c1c2cc(O)c(O)cc2oc2cc(O)c(C3OC(CO)C(O)C(O)C3O)c(O)c12 (centres undefined)	4%	-17%	-26%	-17%	3.2µM*	u
O=c1cc(O)c2ccc(O)cc2o1	0%	-4%	i	4%	9%	x
O=C(O)CCCN1C(=O)/C(=C\c2ccco2)SC1=S	59%	u	u	32µM*	25µM*	x	L3MBTL1 inh-2=u;L3MBTL1 ctr=1%;WRN helicase inh-2=u;TO displacement=-8%;BLM helicase inh-2=u
CN1/C(=C\C=C2/C(=O)Oc3ccccc3C2=O)C(C)(C)c2ccccc21	x	27µM*	-7%	35µM*	-11%	19*	WRN helicase inh-2=15µM*;BLM helicase inh-2=i
Cc1ccc(NC(=O)CN2C(=O)N/C(=C\c3cccn3-c3cccc(C(=O)O)c3)C2=O)cc1	-10%	28µM*	u	79µM*	10µM*	76*	L3MBTL1 inh-2=2.1*;L3MBTL1 ctr=6%
CCN1C[C@@H]2[C@@H]3C(=O)N(Cc4ccccc4)C(=O)[C@@H]3[C@](CC)(C1=O)N2C(=O)c1ccc(Br)cc1	x	-1%	x	-6%	x	x
COCCn1c(=O)sc2ccccc2c1=O	0%	u	0%	1%	-18%	x	WRN helicase inh-2=6%;TO displacement=-4%;BLM helicase inh-2=-11%
CC(C)Oc1ccc(C2C(C#N)=C(N)Oc3c2oc(CO)cc3=O)cc1 (centres undefined)	-4%	2%	-1%	6%	x	x
CCCOc1ccc(C(=O)CCN2CCN(C(=O)OCC)CC2)cc1	1%	u	-8%	-1%	x	x	WRN helicase inh-2=-16%;TO displacement=-6%;BLM helicase inh-2=-18%
